Records with an inconclusive call do not appear. A call without a number means that no potency is given here. More than one record can exist for a structure, and the calls need not agree. Activity calls are given as the source filed them. Calls follow the shape of the dose curve; as a rule, active = well fitted cell-killing curve with a large enough effect in the repeat runs; inconclusive = weak or mixed curves, or effect the other way; inactive = flat fitted curve, though single readings scatter.
Potency is read from the fitted curve at half-maximal effect.

This test is described as follows: qHTS RealTime-Glo MT Cell Viability Assay in HEK293 cells - 8 hour (AID 1224887). Also: nearly all actives have a fitted effect of over 50% in size. The settings on record: RealTime-Glo luminescence; series mostly up to 76.8 µM. The text has this:
U.S. Tox21 Program National Center for Advancing Translational Sciences [NCATS] NIH Chemical Genomics Center [NCGC] U.S. Environmental Protection Agency [EPA] National Institutes of Environmental Health Sciences [NIEHS] National Toxicology Program [NTP] U.S. Food and Drug Administration [FDA] Tox21 Assay Overview: Measure of cell viability is critical in the cell-base assay. Analysis of cell viability is necessary for the characterization of cell responses to cytotoxic drugs and environmental stress. A RealTime-Glo MT Cell Viability Assay to monitor cell viability in real time of continues cell culture during 40 hours of compound treatment was used to screen Tox21 10K library compounds in Hek293 cells. The RealTime-Glo MT Cell Viability Assay is a nonlytic, homogeneous, bioluminescent method to measure cell viability in real time using a simple, plate-based method. The assay involves adding NanoLuc luciferase and a cell-permeant prosubstrate to cells in culture. Viable cells reduce the proprietary prosubstrate to generate a substrate for NanoLuc luciferase. This substrate diffuses from cells into the surrounding culture medium, where it is rapidly used by the NanoLuc Enzyme to produce a luminescent signal. The signal correlates with the number of viable cells, making the assay well suited for cytotoxicity studies.
Tox21 Assay Protocol Summary: The mixture of Hek293 cell suspension and reagents were dispensed at 600cells/6 ul/well in 1536-well tissue culture treated black solid bottom plates using a Multidrop dispenser. After the assay plates were incubated at a 37 C/5% CO2 incubator for 5 hours, 23 nL of compounds dissolved in DMSO, positive and negative controls was transferred to the assay plate by a pintool work station. The plates were incubated at 37 C for 40 hours. The luminescence intensity were measured at 0h, 8h, 16h, 24h, 32h and 40h time points using ViewLux plate reader during compound treatment.
Background: Quantitative high-throughput screening tests each substance at several concentrations.
As to `CNC(=O)Oc1cc(C)c(N(C)C)c(C)c1`, the Potency result was “inactive”.

Take `CCOc1cc(OP(=S)(OC)OC)nc(CC)n1`: the Potency entry was “inactive”.

With `CCC1(c2ccccc2)C(=O)N(COC)C(=O)N(COC)C1=O`, the Potency entry is “inactive”.

As for `Cn1c(N)nc2c3cccnc3ccc21`, the Potency entry is “inactive”.

`CCCCCCCCBr`: the Potency entry was “inactive”.

Take `ClC1=C(Cl)C2(Cl)C(CBr)CC1(Cl)C2(Cl)Cl` (stereo not given): the Potency was 43.6 µM (active) and inactive.

As to `C[N+]1(C)CCCCC1`, the Potency result was “inactive”.

Take `CNC(=O)NC(O)C(Cl)(Cl)Cl` (stereo not given): the Potency result is “inactive”.

With `ClCCN1CCCC1`, the Potency entry is “inactive”.

In the case of `NCC1(CC(=O)O)CCCCC1`, the Potency entry is “inactive”.

`N=C(N)[Se]`: the Potency result is “inactive”.

As to `COC(=O)[C@@H](N)CCCN/C(N)=N/[N+](=O)[O-]`, the Potency entry was “inactive”.

Regarding `CS(=O)(=O)Cl`, the Potency result is “inactive”.

For the compound `O=C(O)C(F)(F)C(F)(F)C(F)(F)C(F)(F)C(F)(F)C(F)(F)F`, the Potency result is “inactive”.

In the case of `CC(Cc1ccccc1)NCCn1cnc2c1c(=O)n(C)c(=O)n2C` (stereo not given), the Potency was 24.2 µM (active).

Turning to `C=C(Cl)CSC(=S)N(CC)CC`, the Potency result was “inactive”.

In the case of `CCOC(=O)Nc1cccc(OC(=O)Nc2ccccc2)c1`, the Potency entry is “inactive”.

On to `NNC(N)=O`, for which the Potency result was “inactive”.

On to `O=c1[nH]c2ccccc2n1C1CCNCC1`, for which the Potency entry is “inactive”.

Regarding `CC(C)(C)C(=O)C(Cl)Cl`, the Potency entry was “inactive”.

For the compound `C1CN2CCC1CC2`, the Potency entry is “inactive”.

In the case of `CC(=O)CN(CC(C)=O)N=O`, the Potency entry is “inactive”.

For the compound `CN(C)C(=O)Oc1cc(OC(=O)N(C)C)cc(C(O)CNC(C)(C)C)c1` (stereo not given), the Potency entry is “inactive”.

In the case of `CCCCCCCCSC(=O)Oc1cc(Cl)nnc1-c1ccccc1`, the Potency entry is “inactive”.

For `CN=CNc1ccc(C)cc1C`, the Potency entry is “inactive”.

On to `C(COCC1CO1)OCC1CO1` (stereo not given), for which the Potency entry is “inactive”.

Regarding `CCNc1nc(NCC)nc(SC)n1`, the Potency result is “inactive”.

As to `O=C(Cl)C(Cl)Cl`, the Potency result is “inactive”.

`O=C(CCl)NCO`: the Potency result was “inactive”.

In the case of `C=CCC1(C(C)CC)C(=O)NC(=O)NC1=O` (stereo not given), the Potency result was “inactive”.

Consider `O=C/C=C/c1ccco1`, for which the Potency entry is “inactive”.

In the case of `Clc1ccc(C(Cl)(Cl)Cl)cn1`, the Potency result was “inactive”.

As for `Cn1c(CCCC(=O)O)nc2cc(N(CCCl)CCCl)ccc21`, the Potency entry is “inactive”.

For `CCCCOC(C)=O`, the Potency entry is “inactive”.

Regarding `Oc1ccc2c3c1O[C@H]1[C@@H](O)C=C[C@H]4[C@@H](C2)NCC[C@@]341`, the Potency result is “inactive”.

As to `C=CCN1CC[C@]23CCCC[C@H]2[C@H]1Cc1ccc(O)cc13`, the Potency result is “inactive”.

On to `O=C(Cl)c1ccccc1`, for which the Potency result was “inactive”.

For the compound `CCN[C@@H](C)Cc1ccccc1`, the Potency result is “inactive”.

As for `CCCOC(=O)c1cncn1C(C)c1ccccc1` (stereo not given), the Potency result is “inactive”.

Consider `CNC(=O)O/N=C(/CSC)C(C)(C)C`, for which the Potency result was “inactive”.
